This passage reports inhibition results from PubChem BioAssay AID687016 (The Scripps Research Institute Molecular Screening Center, 2013).

Several values for one entry are separate records, joined by “and”; a condition that tells them apart may be missing. Equal entries are not always repeated. Screen size: about 370,000 compounds; about 2,800 (0.76%) were called active. The sample holds actives, similar compounds and a random draw of the others, so the mix is not that of the screen. A number with no mark means an inactive call. No stated cut-off is given here; in the data, active means inhibition above about 21%; inactive means the rest.

E3 ubiquitin-protein ligase UHRF1 (Homo sapiens), sequence (Q96T88 whole entry, looked up, the tested form may be a part): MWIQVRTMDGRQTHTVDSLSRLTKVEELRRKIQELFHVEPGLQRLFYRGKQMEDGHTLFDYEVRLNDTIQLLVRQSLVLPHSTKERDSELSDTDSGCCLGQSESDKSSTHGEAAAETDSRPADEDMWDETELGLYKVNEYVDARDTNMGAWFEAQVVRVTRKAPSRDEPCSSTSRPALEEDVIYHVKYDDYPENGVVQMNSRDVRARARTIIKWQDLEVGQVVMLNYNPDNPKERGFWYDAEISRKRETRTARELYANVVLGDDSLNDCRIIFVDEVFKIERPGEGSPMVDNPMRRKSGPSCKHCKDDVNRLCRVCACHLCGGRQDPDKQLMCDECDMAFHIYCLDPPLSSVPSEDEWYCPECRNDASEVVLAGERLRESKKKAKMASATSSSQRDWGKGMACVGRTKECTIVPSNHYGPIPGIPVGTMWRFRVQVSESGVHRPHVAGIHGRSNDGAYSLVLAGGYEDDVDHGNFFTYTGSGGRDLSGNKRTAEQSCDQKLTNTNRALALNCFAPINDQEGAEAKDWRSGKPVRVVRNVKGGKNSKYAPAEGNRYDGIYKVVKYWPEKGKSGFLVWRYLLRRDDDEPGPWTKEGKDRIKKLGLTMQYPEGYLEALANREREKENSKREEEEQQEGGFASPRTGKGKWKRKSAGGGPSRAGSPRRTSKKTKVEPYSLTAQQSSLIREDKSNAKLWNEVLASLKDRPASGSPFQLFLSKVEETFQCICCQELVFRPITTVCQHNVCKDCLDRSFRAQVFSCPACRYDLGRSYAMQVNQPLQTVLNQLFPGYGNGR

The assay concerns the target E3 ubiquitin-protein ligase UHRF1 (Homo sapiens) (UniProt Q96T88). Kind of assay: blockers of UHRF1 binding to methyl-oligo – biochemical, TR-FRET, human UHRF1, single concentration, counter-screen for MBD2 inhibitor project, primary screen (AID 687016).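 Further: UHRF1 SRA domain binding a hemimethylated CpG hairpin DNA probe; 0% = median of test compound wells and 100% = reference inhibitor.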 The settings on record: UHRF1 binding to methylated oligo, at 4.4 µM, stronger effect = higher value.
What is called inhibition is the relative decrease from the control value, in per cent. As to `O=C(CN1CCCc2ccccc21)NCc1ccc(F)cc1`, the inhibition was -2.07%.

For the compound `COc1ccc(-c2cc(-c3nnc(SCc4ccc([N+](=O)[O-])cc4)n3N)[nH]n2)cc1`, the inhibition was -1.01%.

Regarding `Cc1ccccc1CS(=O)(=O)Cc1ccc(C(=O)Nc2ccc(Cl)cc2)o1`, the inhibition was 0.04%.

Take `COc1ccc(N2CCN(CCNS(=O)(=O)c3ccc(Cl)s3)CC2)cc1`: the inhibition was -0.57%.

Consider `O=C(CSc1nnc(-c2ccccn2)n1-c1ccc(Cl)cc1)Nc1ccccc1-c1ccccc1`, for which the inhibition is -0.44%.

As for `C#CCN([C@H](C(=O)OC)C(C)CC)S(=O)(=O)c1ccccc1Br` (stereo partly specified), the inhibition was -1.76%.

Consider `OCC(CO)(CO)NCc1ccc(-c2ccccc2)cc1`, for which the inhibition was 24.9% (active).

As to `CCN(CC)C(=O)C(=O)c1cn(CC(=O)NCc2ccc3c(c2)OCO3)c2ccccc12`, the inhibition was 1.9%.

Turning to `Oc1ccc(/C=C/c2c(F)cccc2F)c2cccnc12`, the inhibition is -8.09%.

Consider `CC(C)(C)c1ccc(C(=O)Nc2cc(Cl)c(Br)cc2C(=O)O)cc1`, for which the inhibition is 3.66%.

On to `O=C(CCCCCN1C(=O)C2C3C=CC(C3)C2C1=O)Nc1ccccc1` (stereo unspecified), for which the inhibition is -1.94%.

As for `O=C1CC[C@@]23CCCN2C(=O)CCC[C@H]3[C@H]1Cc1ccccc1`, the inhibition was 0.21%.

As to `CC(C)(C)C1C/C(=C/c2ccco2)C(=O)/C(=C/c2ccco2)C1` (stereo unspecified), the inhibition is 99.5% (active).

For `CCOc1ccc(-n2c(SCC(=O)Nc3cc(C)c(NC(=O)c4ccccc4)cc3OC)nnc2-c2cccc(Cl)c2)cc1`, the inhibition was -1.29%.

On to `O=S1(=O)c2ccc(N3CCN(Cc4ccccc4F)CC3)cc2Oc2ccccc2CN1Cc1cn(Cc2ccc(Cl)cc2)nn1`, for which the inhibition was 3.23%.

Consider `COc1ccc(-n2c(SCC(=O)Nc3ccc4cn[nH]c4c3)nnc2-c2cccnc2)cc1`, for which the inhibition is 0.56%.

For `O=C(O)c1cc(S(=O)(=O)NC2CCCc3ccccc32)ccc1O` (stereo unspecified), the inhibition is 26.4% (active).

With `CCOC(=O)/C(=N\Nc1cc(Cl)ccc1Cl)N1CCN(C)CC1`, the inhibition was -0.04%.

With `Cc1cc(NS(=O)(=O)c2ccc(NC(=O)CSc3nnc(SCc4ccc(F)cc4)s3)cc2)nc(C)n1`, the inhibition is 3.58%.

Turning to `CCc1ccc(NC(=O)C(C)OC(=O)/C=C/c2cccc([N+](=O)[O-])c2)cc1` (stereo unspecified), the inhibition was 21.5% (active).

As for `COc1ccc(CN(CCN2CCOCC2)C(=O)c2ccc(C)cc2)cc1OC`, the inhibition is -0.61%.

Regarding `CCOC(=O)[C@]12CCCC3=C1N(CCC3)C(=O)[C@@H](CC(=O)NCC13CC4CC(CC(C4)C1)C3)C2`, the inhibition was -0.2%.

Take `O=C(Nc1cc(F)cc(F)c1)OC1CCC12CCC(c1ccccc1)CC2` (stereo unspecified): the inhibition is -0.77%.

Regarding `O=C(CSc1nc2ccccc2s1)N=Nc1c(O)[nH]c2ccccc12`, the inhibition was -3.32%.

Turning to `COc1ccccc1Cc1c(-c2ccc(F)cc2)nc2ccc(C)cn12`, the inhibition is 11.5%.

As for `COCCNC(=O)Nc1ccc2nc(-c3ccco3)c(-c3ccco3)nc2c1`, the inhibition is 91.1% (active).

As for `O=S(=O)(c1ccccc1)N1CCC(c2nc3ccccc3o2)CC1`, the inhibition was -2.1%.

Take `COC(=O)[C@@]12CCCCC=C1N(CCc1ccc(Cl)cc1)C(=O)[C@H]2CC(=O)NCc1ccc(OC)c(OC)c1`: the inhibition was 0.86%.

Consider `O=C(c1ccc(C(F)(F)F)cc1)C1CCCN(C(=O)c2csnn2)C1` (stereo unspecified), for which the inhibition was 0.31%.

As to `Cc1ccc(Cc2cnc(N)s2)o1`, the inhibition was 53.9% (active).

On to `N#Cc1ccc(OC[C@@H](O)CN2CCC(C(O)(c3ccccc3)c3ccccc3)CC2)c(F)c1`, for which the inhibition was -0.23%.

Turning to `COC[C@@H]1CCCN1c1ccc2c(c1)O[C@H](C)CCN(C1CC1)S2(=O)=O`, the inhibition is -3.33%.

Take `COC(=O)c1ccc2nc(-c3cccc(Br)c3)c(Cc3ccccc3C(F)(F)F)n2c1`: the inhibition was 3.57%.

Regarding `COc1cccc2c1C(=O)c1c(O)c3c(c(O)c1C2=O)CC(O)(C(C)=NNC(=O)c1ccc(Cl)c(Cl)c1)CC3OC1CC(N)C(O)C(C)O1` (stereo unspecified), the inhibition is 96% (active).

With `Cc1ccc(Cn2nnc3c(=O)n(CC(=O)N4CCCCC4)cnc32)cc1`, the inhibition was 0.43%.

Turning to `CC(Cc1cccs1)N(Cc1ccc(Cl)cc1)C(=O)c1ccncc1` (stereo unspecified), the inhibition was 26.1% (active).

As for `Cc1ccc(CSc2nnc(SCC(=O)NN=Cc3cc(Br)ccc3F)s2)cc1`, the inhibition is -0.65%.

Turning to `CN(CCc1ccccc1)C(=O)Cn1nc(-c2ccccc2)ccc1=O`, the inhibition is 1.78%.

For `Cc1c(CN2CCC(C)CC2)c(=O)n(-c2ccccc2)n1C`, the inhibition is 2.11%.

For the compound `COC(=O)C1CN(CC(C)C)CCS(=O)(=O)N1Cc1ccc(F)cc1` (stereo unspecified), the inhibition is 0.32%.

As for `OCc1ccc(-c2ccccc2)c(-c2ccccc2)c1`, the inhibition is -1.66%.

Regarding `CN(CCOc1ccc(CC2SC(=O)NC2=O)cc1)c1ccccn1` (stereo unspecified), the inhibition was 0.45% and -0.75%.

Regarding `COCCOC(=O)C1=C(C)NC(=O)NC1c1cc2c(cc1Br)OCO2` (stereo unspecified), the inhibition was 0.79%.

For the compound `CC(C)c1ccc(C(=O)OC2CCOC2=O)cc1` (stereo unspecified), the inhibition was 0.68%.

Consider `COC(=O)c1sc(N)c(C(=O)OC)c1COC(=O)CNS(=O)(=O)c1ccc(C)cc1`, for which the inhibition was -0.33%.

Turning to `Cc1ccccc1CN1CCCCC(NC(=O)c2cccc(C#N)c2)C1=O` (stereo unspecified), the inhibition was -0.18%.

Take `CCOC(=O)[C@@]12CN(C(=O)OC(C)(C)C)CC=C1N(Cc1ccc(OC)cc1)C(=O)[C@H]2CC(=O)NCc1ccc(OC)c(OC)c1`: the inhibition is -2.61%.

With `CC(C)CNC(=O)OCc1cn(Cc2ccc(F)cc2)nn1`, the inhibition was 3.53%.

On to `CCC[C@H]1C(=O)CC[C@@]23CCCN2C(=O)CCC[C@@H]13`, for which the inhibition was -3.81%.

On to `COc1ccc(-n2c(COc3ccccc3)nnc2SCC(=O)Nc2ccc3c(c2)OCO3)cc1`, for which the inhibition was 0.77%.

Turning to `CCC(C)C(CO)NC(=O)/C=C/[C@H]1O[C@@H](n2cnc3c(NC(=O)c4ccccc4)ncnc32)[C@H](O)[C@@H]1O` (stereo partly specified), the inhibition is 19.7%.

On to `Oc1ccc(N2CCN(C(=S)NCc3ccccc3)CC2)cc1`, for which the inhibition is 40.4% (active).

Take `CCOC(=O)CSc1nc(N2CCOCC2)c2c(c1C#N)CC(C(C)C)OC2` (stereo unspecified): the inhibition is 1.09%.

In the case of `COc1ccc(-c2nc3ccc(Br)cn3c2Cc2ccc(C)cc2)cc1OC`, the inhibition is 4.35%.

For `COc1cccc(CNC(=O)C2CCCN(c3nc4ccccc4o3)C2)c1OC` (stereo unspecified), the inhibition is 3.57%.

Consider `COC(=O)CN1C(=O)N/C(=C/c2ccc(OC)c(C)c2OC)C1=O`, for which the inhibition was -4.91%.

For `C=CCN1C(=O)[C@@H](CC(=O)NCC2CCCCC2)[C@]2(C(=O)OC)CCCCC=C12`, the inhibition is -2.02%.

With `COc1ccc(Cl)cc1NC(=O)COC(=O)c1ccc(Br)o1`, the inhibition is 0.18%.

As for `COC(=O)[C@]12C[C@H](CC(=O)N3CCN(C(=O)C4CC4)CC3)C(=O)N(CCC3=CCCCC3)C1=C[C@H](C(C)C)O[C@@H]2C1CC1`, the inhibition was -0.03%.

For the compound `CN(C(=O)COC(=O)c1cc(=O)[nH]c2ccccc12)C1CCCCC1`, the inhibition is -1.98%.

`CCCC1(C(=O)OC)NC(c2ccco2)C2C(=O)N(C)C(=O)C21` (stereo unspecified): the inhibition was 26.9% (active).

Turning to `OCCN1CCOCCOCCN(CCO)CCN(CCO)CC1`, the inhibition is -0.79%.

With `Cc1ccccc1NC(=O)COC(=O)c1ccc(Sc2ncn[nH]2)c([N+](=O)[O-])c1`, the inhibition is -0.88%.

Turning to `COc1ccc(CSc2nnc(-c3cccc(C)c3)n2C)cc1`, the inhibition is 0.25%.

Turning to `CCCCCCCCCOC1OC(CO)C(O)C(O)C1NC(C)=O` (stereo unspecified), the inhibition is 53.3% (active).

As for `COC(=O)c1nc(NC(=O)c2ccc(C(C)(C)C)cc2)n[nH]1`, the inhibition was 87.5% (active).

In the case of `C[C@@H]1CN([C@H](C)CO)S(=O)(=O)c2ccc(C#C[C@@H](C)O)cc2O[C@@H]1CN(C)Cc1ccc(-c2ccccc2)cc1`, the inhibition is 0.52%.

Consider `COc1cc2[nH]c(=S)n(Cc3ccc(C)o3)c(=O)c2cc1OC`, for which the inhibition is -2.92%.

`CC(C)(C)C(=O)CN1C2=NCCN2c2ccccc21`: the inhibition is 0.42%.

Take `Cc1nc(CNc2ncnc3ccc(-c4ccc5c(c4)OCO5)cc23)cs1`: the inhibition was -2.89%.

For the compound `COC(=O)[C@H](C(C)C)N(CCCc1cn(Cc2ccccc2)nn1)S(=O)(=O)c1ccc(F)cc1Br`, the inhibition was 7.41%.

Turning to `COc1ccc(/C=C2\CC3(OC(C)=O)CCCN2C3)cc1` (stereo unspecified), the inhibition was -2.63%.

With `Cc1cc(=O)[nH]c(SCC(=O)Nc2ccc(Cl)cc2C)n1`, the inhibition was -2.56%.

Turning to `CCOC(=O)C(=O)N(Cc1ccccc1)c1ccccc1C(=O)Nc1cc(OC)ccc1OC`, the inhibition is 1.4%.

With `CCN(CC(=O)Nc1ccc(NC(C)=O)cc1)C(=O)C1CC(=O)N(Cc2ccc(C)cc2)C1` (stereo unspecified), the inhibition is 21.3% (active).

Consider `COc1ccc(-n2c(COc3ccc(C)cc3)nnc2SCC(=O)Nc2ccc(Oc3ccccc3)cc2)cc1`, for which the inhibition was -5.28%.
